Measured values: PubChem BioAssay (EPA / NIEHS)
The source made the active and inactive calls. Rule for the calls: active = hit-call score of the fitted dose curve at least 0.9, where 1 is the maximum; inactive = score below 0.9.

Experiments:
Details in all cases: mRNA level, 48 h; actives raise or lower the signal
[1] = read-out: DNA damage-inducible transcript 3 (DDIT3), DDIT3 (gene 1649); test: LTEA_HepaRG_DDIT3: Life Technologies and Expression Analysis (LTEA) Assay for DNA damage-inducible transcript 3 (DDIT3) using HepaRG (AID 2283488)
Summary of the method: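 HepaRG plated 48 h, switched to serum-free induction medium, dosed 48 h (100 uM top, half-log, 8 pts, 0.5% DMSO, n=2); RNA isolated; DDIT3 by qRT-PCR; bidirectional curve fit vs DMSO.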

[2] = read-out: Pro-epidermal growth factor (Homo sapiens) (UniProt P01133); test: LTEA_HepaRG_EGF: Life Technologies and Expression Analysis (LTEA) Assay for Epidermal growth factor (EGF) using HepaRG (AID 2283489)
Summary of the method: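 HepaRG cells (~100,000/well, 48 h pre-culture) exposed in duplicate for 48 h in serum-free induction medium to 8 half-log concentrations up to 100 uM in 0.5% DMSO. EGF mRNA by qRT-PCR, normalized to ACTB/GAPDH/POLR2A; bidirectional fit versus DMSO.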

[3] = read-out: Ezrin (EZR), EZR (gene 7430); test: LTEA_HepaRG_EZR: Life Technologies and Expression Analysis (LTEA) Assay for Ezrin (EZR) using HepaRG (AID 2283491)
Summary of the method: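 EZR transcript levels came from Fluidigm qRT-PCR and were normalized to three housekeeping genes after 48 h chemical exposure of HepaRG cells. Dosing used an 8-point half-log series with a 100 uM top concentration in 0.5% DMSO, tested in duplicate; both directions were fitted versus vehicle.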

[4] = read-out: Cytochrome P450 3A7 (Homo sapiens) (UniProt P24462); test: LTEA_HepaRG_CYP3A7: Life Technologies and Expression Analysis (LTEA) Assay for CYP3A7 using HepaRG (AID 2283492)
Summary of the method: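 Differentiated HepaRG cells in serum-free induction medium exposed 48 h in duplicate to 8-point half-log series from 100 uM top in 0.5% DMSO. CYP3A7 mRNA by qRT-PCR, normalized to ACTB/GAPDH/POLR2A, bidirectional fit versus DMSO.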

CYP3A5 (gene 1577) = test: LTEA_HepaRG_CYP3A5: Life Technologies and Expression Analysis (LTEA) Assay for CYP3A5 using HepaRG (AID 2283493)
Summary of the method: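 HepaRG plated 48 h, switched to serum-free induction medium, chemicals added 48 h (max 100 uM, half-log, 0.5% DMSO). RNA isolated; CYP3A5 by TaqMan qRT-PCR. Gain/loss vs DMSO.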

[5] = read-out: Fatty Acid-Binding Protein 1 (FABP1), FABP1 (gene 2168); test: LTEA_HepaRG_FABP1: Life Technologies and Expression Analysis (LTEA) Assay for Fatty Acid-Binding Protein 1 (FABP1) using HepaRG (AID 2283494)
Summary of the method: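 Differentiated human HepaRG cells were exposed in duplicate for 48 h in serum-free induction medium to 8-point half-log concentration series topping at 100 uM in 0.5% DMSO. FABP1 mRNA measured by TaqMan qRT-PCR, normalized to ACTB/GAPDH/POLR2A; bidirectional fit versus DMSO.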

[6] = read-out: Cytochrome P450 4A22 (Homo sapiens) (UniProt Q5TCH4); test: LTEA_HepaRG_CYP4A22: Life Technologies and Expression Analysis (LTEA) Assay for Cytochrome P450 4A22 (CYP4A22) using HepaRG (AID 2283495)
Summary of the method: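 Differentiated HepaRG cells in serum-free induction medium exposed 48 h in duplicate to eight half-log concentrations up to 100 uM in 0.5% DMSO. CYP4A22 mRNA quantified by TaqMan qRT-PCR, normalized to ACTB, GAPDH and POLR2A; bidirectional fit versus DMSO.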

[7] = read-out: Cytochrome P450 7A1 (Homo sapiens) (UniProt P22680); test: LTEA_HepaRG_CYP7A1: Life Technologies and Expression Analysis (LTEA) Assay for Cytochrome P450 7A1 (CYP7A1) using HepaRG (AID 2283496)
Summary of the method: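 HepaRG cells plated 48 h, then switched to serum-free induction medium and exposed in duplicate for 48 h to 8-point half-log series from 100 uM in 0.5% DMSO. CYP7A1 mRNA by qRT-PCR (TaqMan), normalized to ACTB/GAPDH/POLR2A; bidirectional fit versus DMSO.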

[8] = read-out: Glutathione S-Transferase (GSTA2), GSTA2 (gene 2939); test: LTEA_HepaRG_GSTA2: Life Technologies and Expression Analysis (LTEA) Assay for Glutathione S-Transferase (GSTA2) using HepaRG (AID 2283497)
Summary of the method: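 Human HepaRG cells, plated 48 h, then exposed in serum-free induction medium for 48 h to eight half-log concentrations up to 100 uM in 0.5% DMSO, duplicate. GSTA2 mRNA by qRT-PCR, normalized to ACTB/GAPDH/POLR2A; bidirectional fit versus DMSO.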

[9] = read-out: Glutamate-cysteine ligase catalytic (GCLC), GCLC (gene 2729); test: LTEA_HepaRG_GCLC: Life Technologies and Expression Analysis (LTEA) Assay for Glutamate-cysteine ligase catalytic (GCLC) using HepaRG (AID 2283498)
Summary of the method: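 Differentiated human HepaRG cells, plated 48 h then switched to serum-free induction medium, were exposed in duplicate for 48 h to 8 half-log concentrations topping at 100 uM in 0.5% DMSO. GCLC mRNA was quantified by qRT-PCR against ACTB, GAPDH and POLR2A.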

[10] = read-out: growth arrest and DNA damage 45 (GADD45G), GADD45G (gene 10912); test: LTEA_HepaRG_GADD45G: Life Technologies and Expression Analysis (LTEA) Assay for growth arrest and DNA damage 45 (GADD45G) using HepaRG (AID 2283499)
Summary of the method: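 Differentiated human HepaRG cells, 48 h post-plating, exposed 48 h in serum-free induction medium to 8 half-log concentrations (top 100 uM, 0.5% DMSO) in duplicate. GADD45G mRNA measured by Fluidigm TaqMan qRT-PCR, normalized to ACTB, GAPDH, POLR2A; bidirectional fit versus DMSO.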

[11] = read-out: Glutamate-cysteine ligase regulatory (GCLM), GCLM (gene 2730); test: LTEA_HepaRG_GCLM: Life Technologies and Expression Analysis (LTEA) Assay for Glutamate-cysteine ligase regulatory (GCLM) using HepaRG (AID 2283500)
Summary of the method: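 Cells were plated, cultured 48 h, switched to serum-free induction medium, then dosed in duplicate for 48 h at eight half-log concentrations up to 100 uM. RNA was then profiled by qRT-PCR; gain or loss versus DMSO was fitted.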

[12] = read-out: Glutathione S-transferase M3 (GSTM3), GSTM3 (gene 2947); test: LTEA_HepaRG_GSTM3: Life Technologies and Expression Analysis (LTEA) Assay for Glutathione S-transferase M3 (GSTM3) using HepaRG (AID 2283501)
Summary of the method: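 Differentiated human HepaRG cells were exposed in duplicate for 48 h in serum-free induction medium, 8 points from 100 uM top in half-log steps, 0.5% DMSO. GSTM3 mRNA was measured by TaqMan qRT-PCR, normalized to ACTB, GAPDH and POLR2A; bidirectional fit versus DMSO.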

[13] = read-out: Heat shock 70 kDa protein 1 (HSPA1A), gene 3303; test: LTEA_HepaRG_HSPA1A: Life Technologies and Expression Analysis (LTEA) Assay for Heat shock 70 kDa protein 1 (HSPA1A) using HepaRG (AID 2283502)
Summary of the method: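 Readout is HSPA1A transcript level by microfluidic qRT-PCR, normalized to three housekeeping genes and analysed for gain or loss of signal relative to 0.5% DMSO. Human HepaRG cultures received test chemicals for 48 h at up to 100 uM.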

[14] = read-out: Hypoxia-inducible factor 1-alpha (Homo sapiens) (UniProt Q16665); test: LTEA_HepaRG_HIF1A: Life Technologies and Expression Analysis (LTEA) Assay for Hypoxia-inducible factor 1 (HIF1A) Trancription factor using HepaRG (AID 2283503)
Summary of the method: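 Differentiated HepaRG cells in serum-free induction medium exposed 48 h, in duplicate, to 8-point half-log series from 100 uM in 0.5% DMSO. HIF1A mRNA measured by TaqMan qRT-PCR, normalized to ACTB/GAPDH/POLR2A, fitted bidirectionally versus DMSO.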

[15] = read-out: 3-Hydroxy-3-Methylglutaryl-CoA Synthase 2 (HMGCS2), HMGCS2 (gene 3158); test: LTEA_HepaRG_HMGCS2: Life Technologies and Expression Analysis (LTEA) Assay for 3-Hydroxy-3-Methylglutaryl-CoA Synthase 2 (HMGCS2) using HepaRG (AID 2283504)
Summary of the method: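 Human HepaRG cells in serum-free induction medium were exposed in duplicate for 48 h to 8-point half-log series from 100 uM top in 0.5% DMSO. HMGCS2 mRNA measured by TaqMan qRT-PCR, normalised to ACTB, GAPDH, POLR2A; bidirectional fit versus DMSO.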

HGF (gene 3082) = test: LTEA_HepaRG_HGF: Life Technologies and Expression Analysis (LTEA) Assay for Hepatocyte Growth Facto (HGF) using HepaRG (AID 2283505)
Summary of the method: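 Differentiated HepaRG cells in serum-free induction medium exposed 48 h in duplicate, 8 half-log concentrations from 100 uM in 0.5% DMSO. HGF mRNA by qRT-PCR, normalised to ACTB, GAPDH, POLR2A; bidirectional fitting.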

[16] = read-out: Insulin Like Growth Factor 1 (IGF1), IGF1 (gene 3479); test: LTEA_HepaRG_IGF1: Life Technologies and Expression Analysis (LTEA) Assay for Insulin Like Growth Factor 1 (IGF1) using HepaRG (AID 2283506)
Summary of the method: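 HepaRG, plated 48 h, then switched to serum-free induction media; test chemical 8-pt half-log from 100 uM (0.5% DMSO), duplicate, 48 h. Lysis in RLT, TaqMan qRT-PCR, norm. ACTB/GAPDH/POLR2A. Bidirectional fit vs DMSO.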

[17] = read-out: Intercellular Adhesion Molecule 1 (ICAM1), ICAM1 (gene 3383); test: LTEA_HepaRG_ICAM1: Life Technologies and Expression Analysis (LTEA) Assay for Intercellular Adhesion Molecule 1 (ICAM1) using HepaRG (AID 2283507)
Summary of the method: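 Differentiated human HepaRG cells in serum-free induction medium exposed 48 h in duplicate to 8 half-log concentrations (top 100 uM, 0.5% DMSO). ICAM1 mRNA quantified by TaqMan qRT-PCR, normalized to ACTB, GAPDH and POLR2A; bidirectional fitting versus DMSO.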

[18] = read-out: Early growth response protein 1 (EGR1) transcription factor, EGR1 (gene 1958); test: LTEA_HepaRG_EGR1: Life Technologies and Expression Analysis (LTEA) Assay for Early growth response protein 1 (EGR1) transcription factor using HepaRG (AID 2283490)
Summary of the method: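 Differentiated human HepaRG cells in serum-free induction medium were exposed in duplicate for 48 h to eight concentrations (top 100 uM, half-log steps) in 0.5% DMSO. EGR1 mRNA was quantified by qRT-PCR, normalized to ACTB, GAPDH and POLR2A, and fitted bidirectionally versus DMSO.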

Chain of Hypoxia-inducible factor 1-alpha (Homo sapiens) (Q16665 whole entry, looked up): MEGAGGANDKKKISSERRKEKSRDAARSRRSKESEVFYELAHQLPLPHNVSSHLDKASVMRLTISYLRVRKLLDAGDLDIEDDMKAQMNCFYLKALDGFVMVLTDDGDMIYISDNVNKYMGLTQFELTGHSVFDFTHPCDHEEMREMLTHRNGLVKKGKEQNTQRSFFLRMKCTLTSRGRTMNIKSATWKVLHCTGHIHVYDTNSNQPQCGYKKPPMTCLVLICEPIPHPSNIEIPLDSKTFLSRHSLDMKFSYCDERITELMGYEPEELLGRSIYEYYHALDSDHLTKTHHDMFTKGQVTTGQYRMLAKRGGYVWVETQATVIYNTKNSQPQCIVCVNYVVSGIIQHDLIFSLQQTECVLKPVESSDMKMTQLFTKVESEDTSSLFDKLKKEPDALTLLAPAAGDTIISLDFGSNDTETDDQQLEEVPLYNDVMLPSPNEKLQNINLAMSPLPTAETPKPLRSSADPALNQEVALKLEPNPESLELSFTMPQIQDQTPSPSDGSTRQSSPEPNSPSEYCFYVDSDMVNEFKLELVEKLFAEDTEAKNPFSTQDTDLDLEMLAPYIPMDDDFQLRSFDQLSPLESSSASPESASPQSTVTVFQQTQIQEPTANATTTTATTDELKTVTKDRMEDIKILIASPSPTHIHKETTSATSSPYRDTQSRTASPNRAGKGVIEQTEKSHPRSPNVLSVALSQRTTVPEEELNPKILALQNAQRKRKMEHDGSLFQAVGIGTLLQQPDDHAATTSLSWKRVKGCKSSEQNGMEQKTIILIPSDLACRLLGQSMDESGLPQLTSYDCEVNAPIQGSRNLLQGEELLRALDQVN
Chain of Cytochrome P450 3A7 (Homo sapiens) (P24462 whole entry, looked up): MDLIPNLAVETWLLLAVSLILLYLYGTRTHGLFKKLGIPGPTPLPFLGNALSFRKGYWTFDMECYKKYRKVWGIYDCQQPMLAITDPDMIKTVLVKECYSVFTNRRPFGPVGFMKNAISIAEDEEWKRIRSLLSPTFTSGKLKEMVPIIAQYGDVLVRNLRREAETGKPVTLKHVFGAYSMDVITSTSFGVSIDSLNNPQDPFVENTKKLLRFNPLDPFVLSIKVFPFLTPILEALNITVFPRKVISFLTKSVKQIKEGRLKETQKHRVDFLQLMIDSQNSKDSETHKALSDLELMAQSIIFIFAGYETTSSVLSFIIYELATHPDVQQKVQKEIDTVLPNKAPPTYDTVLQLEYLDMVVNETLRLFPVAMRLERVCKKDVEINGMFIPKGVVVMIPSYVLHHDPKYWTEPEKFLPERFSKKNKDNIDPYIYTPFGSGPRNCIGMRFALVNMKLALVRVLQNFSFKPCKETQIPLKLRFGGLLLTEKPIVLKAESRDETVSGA

How did the outcome [1] turn out when CC(=O)OC/C=C(\C)CCC=C(C)C was run?
The outcome was “inactive”.

What about the outcome [2] of the same compound?
The outcome was “inactive”.

And the outcome [3]?
Its outcome is “inactive”.

What about the outcome [4] of the same compound?
The outcome was “inactive”.

And the outcome (CYP3A5 (gene 1577))?
The outcome was “inactive”.

And the outcome [5]?
The outcome was “inactive”.

What about the outcome [6] of the same compound?
Its outcome is “inactive”.

And the outcome [7]?
Its outcome is “inactive”.

What about the outcome [8] of the same compound?
The outcome was “inactive”.

And the outcome [9]?
The outcome was “inactive”.

What about the outcome [10] of the same compound?
The outcome was “inactive”.

And the outcome [11]?
Its outcome is “inactive”.

What about the outcome [12] of the same compound?
Its outcome is “inactive”.

And the outcome [13]?
Its outcome is “inactive”.

And the outcome [14]?
The outcome was “inactive”.

What about the outcome [15] of the same compound?
The outcome was “inactive”.

And the outcome (HGF (gene 3082))?
Its outcome is “inactive”.

What about the outcome [16] of the same compound?
The outcome was “inactive”.

What about the outcome [17] of the same compound?
Its outcome is “inactive”.

Which AC50 [1] does the source give for Nc1ccc2c(c1)C(=O)c1ccccc1C2=O here?
The AC50 was 20.9 µM (active).

And the AC50 [2]?
The AC50 was 6.13 µM (active).

What about the AC50 [18] of the same compound?
Its AC50 is 10.4 µM (active).

And the outcome [3]?
Its outcome is “inactive”.

And the outcome [4]?
The outcome was “inactive”.

And the AC50 (CYP3A5 (gene 1577))?
Its AC50 is 1.6 µM (active).

What about the AC50 [5] of the same compound?
Its AC50 is 13.6 µM (active).

What about the AC50 [6] of the same compound?
The AC50 was 31 µM (active).

What about the AC50 [7] of the same compound?
The AC50 was 8.9 µM (active).

And the AC50 [8]?
Its AC50 is 10.2 µM (active).

And the outcome [9]?
The outcome was “inactive”.

And the AC50 [10]?
Its AC50 is 3.17 µM (active).

What about the AC50 [11] of the same compound?
Its AC50 is 10.1 µM (active).

What about the outcome [12] of the same compound?
Its outcome is “inactive”.

What about the outcome [14] of the same compound?
The outcome was “inactive”.

And the AC50 [15]?
The AC50 was 16.5 µM (active).

And the outcome [16]?
The outcome was “inactive”.

What about the outcome [17] of the same compound?
Its outcome is “inactive”.

Which results are given for CCCCCCCCCCC?
outcome [1]: inactive; outcome [2]: inactive; outcome [18]: inactive; outcome [3]: inactive; outcome (CYP3A5 (gene 1577)): inactive; outcome [5]: inactive; outcome [6]: inactive; outcome [8]: inactive; outcome [9]: inactive; outcome [10]: inactive; outcome [11]: inactive; outcome [12]: inactive; outcome [13]: inactive; outcome [14]: inactive; outcome [15]: inactive; outcome (HGF (gene 3082)): inactive; outcome [16]: inactive; outcome [17]: inactive
